Laboratory results from PubChem BioAssay (Tox21).
Values without a mark were called inactive. Inconclusive results are not listed. A call without a number means that no potency is given here. The source made the active and inactive calls. Unless noted, the call rests on the fitted dose curve.

How the values were obtained:
[1] = qHTS assay to identify small molecule agonists of the sonic hedgehog signaling (Shh) pathway (AID 1259368);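 further: NIH/3T3-derived 3T3Gli1-Luc cells carrying a stable Gli1-driven firefly luciferase reporter; series mostly up to about 92 µM; nearly all actives have a fitted effect of over 15% in size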
Outline: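 Steps: seed 3T3 Gli1-Luc cells, incubate 4 hr at 37 C, pin-transfer compounds in DMSO alongside a positive control, incubate 24 hr, add luciferase detection reagent, wait 30 min at room temperature, read luminescence.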

[2] = qHTS assay to identify small molecule antagonists of the sonic hedgehog signaling (Shh) pathway (AID 1259369); further: nearly all actives have a fitted effect of over 45% in size
Outline: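 Inhibition of Shh signalling is measured as reduced Gli1-response-element firefly luciferase output in an NIH/3T3-derived stable reporter clone stimulated with conditioned medium for 24hr.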

[3] = target: Estrogen receptor beta (Homo sapiens) (UniProt Q92731); assay: qHTS assay to identify small molecule agonists of the estrogen receptor beta (ER-beta) signaling pathway (AID 1259377; active means well fitted activation curve with a large enough effect in the signal ratio in the repeat runs, not every such curve was filed as active; the % refers to the signal ratio)
Outline: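 ER-beta-UAS-bla HEK293T (GripTite) cells carrying a UAS-driven beta-lactamase reporter, in medium with 2% charcoal-stripped FBS, were exposed to compounds for 16 hr at 37C; LiveBLAzer B/G FRET substrate was then added and fluorescence read after 2 hours at room temperature.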

[4] = target: Estrogen receptor beta (Homo sapiens) (UniProt Q92731); assay: qHTS assay to identify small molecule antagonists of the estrogen receptor beta (ER-beta) signaling pathway (AID 1259378; active means well fitted inhibition curve with a large enough effect in the signal ratio in the repeat runs, not every such curve was filed as active; the % refers to the signal ratio)
Outline: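 ER-beta-UAS-bla HEK293T (GripTite) cells in 2% charcoal-stripped FBS medium were preincubated 6 hr at 37C, dosed with compound, then stimulated with 1 nM E2 (final) for 16 hr; beta-lactamase reporter read by B/G FRET fluorescence after 2 hr substrate loading.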

[5] = qHTS assay to identify small molecule agonists of the androgen receptor (AR) signaling pathway in the presence of an antagonist - cell viability counter screen (AID 1259379; active means well fitted curve in the direction sought with a large enough effect in the repeat runs; an effect the other way counts as inactive or inconclusive;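 further: MDA-kb2 human breast cancer cells carrying an MMTV luciferase reporter; series mostly up to about 92 µM; nearly all actives have a fitted effect of over 25% in size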)
Outline: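 Fluorescence from CellTiter-Fluor, added after 15 hr and read 1 hr later, gave cell viability. Cells were MDA-kb2 exposed to compounds (15 concentrations) in the presence of 3.0uM nilutamide at 37C, 0% CO2.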

[6] = qHTS assay to identify small molecule agonists of the estrogen receptor beta (ER-beta) signaling pathway - cell viability counter screen (AID 1259380; active means well fitted curve in the direction sought with a large enough effect in the repeat runs; an effect the other way counts as inactive or inconclusive; further: nearly all actives have a fitted effect of over 30% in size; further: potency means the concentration at half of the fitted maximal effect)
Outline: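 Same-well viability counter screen. Cells: ER-beta-UAS-bla HEK293T, plated 6 hr before compound, in 2% charcoal-stripped FBS. Compound exposure 16 hr, 37C; viability by CellTiter-Glo luminescence after 30 min at room temperature.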

[7] = qHTS assay to identify small molecule antagonists of the estrogen receptor beta (ER-beta) signaling pathway - cell viability counter screen (AID 1259382; active means well fitted curve in the direction sought with a large enough effect in the repeat runs; an effect the other way counts as inactive or inconclusive; further: series mostly up to about 92 µM; nearly all actives have a fitted effect of over 55% in size)
Outline: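 Following a 6 hr plating period, HEK293T cells carrying a UAS-driven beta-lactamase reporter under ER-beta control received compounds and 1nM E2 (final). After 16 hr at 37C and 2 hr substrate loading, CellTiter-Glo luminescence indicated viability.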

[8] = qHTS assay to identify small molecule agonists or antagonists of the thyroid stimulating hormone receptor (TSHR) signaling pathway - wild type cell line counter screen (AID 1259384)
Outline: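 Wild-type HEK293 cells were plated 18 h at 37 C/5% CO2, pin-dosed with compound plus Ro20-1724 medium, held 30 min at room temperature, then given cAMP-d2 and anti-cAMP-cryptate; fluorescence was read after 1 h. Fifteen concentrations, triplicate.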

[9] = target: Thyrotropin receptor (Homo sapiens) (UniProt P16473); assay: qHTS assay to identify small molecule antagonists of the thyroid stimulating hormone receptor (TSHR) signaling pathway (AID 1259385); further: nearly all actives have a fitted effect of over 20% in size
Outline: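 TSHR-HEK293 cells were plated and held 18 h at 37C/5% CO2, then given compound plus Ro20-1724 and stimulated with TSH at 1.5 ng/mL final. After 30 min at room temperature, cAMP was detected with cAMP-d2/anti-cAMP-cryptate (1 h) by fluorescence.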

[10] = qHTS assay to identify small molecule agonists of the estrogen receptor alpha (ER-alpha) signaling pathway in the presence of an antagonist - cell viability counter screen (AID 1259386; active means well fitted curve in the direction sought with a large enough effect in the repeat runs; an effect the other way counts as inactive or inconclusive;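 further: series mostly up to about 92 µM; cells exposed to compounds for 22 h at 37 °C before the viability read; nearly all actives have a fitted effect of over 30% in size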)
Outline: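 Cells are starved of estrogens for 5 days in charcoal-stripped serum, seeded for 24hr and co-treated with ICI-182,780 (10.0nM final) and test compounds. After 22hr at 37C, viability is read as CellTiter-Fluor fluorescence.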

[11] = target: Progesterone receptor (Homo sapiens) (UniProt P06401); assay: qHTS assay to identify small molecule agonists of the progesterone receptor (PR) signaling pathway (AID 1346784); further: nearly all actives have a fitted effect of over 30% in size
Outline: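 PR-UAS-bla HEK 293T cells carrying a UAS-driven beta-lactamase reporter were seeded in medium with 2% charcoal-stripped FBS, preincubated 6 hr at 37C, then exposed to compounds in DMSO for 16 hr; agonism was read by LiveBLAzer B/G FRET fluorescence.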

[12] = target: Progesterone receptor (Homo sapiens) (UniProt P06401); assay: qHTS assay to identify small molecule antagonists of the progesterone receptor (PR) signaling pathway (AID 1346795; active means well fitted inhibition curve with a large enough effect in the signal ratio in the repeat runs, not every such curve was filed as active; the % refers to the signal ratio)
Outline: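 PR-UAS-bla HEK293T cells carrying a UAS-driven beta-lactamase reporter were plated in medium with 2% charcoal-stripped FBS and rested 6 hr at 37C. Compounds were added with 1 nM R5020 (final) for 16 hr, then FRET substrate loaded 2 hr at room temperature.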

[13] = qHTS assay to identify small molecule antagonists of the progesterone receptor (PR) signaling pathway - cell viability counter screen (AID 1346798; active means well fitted curve in the direction sought with a large enough effect in the repeat runs; an effect the other way counts as inactive or inconclusive; further: series mostly up to about 92 µM; nearly all actives have a fitted effect of over 50% in size)
Outline: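 PR-UAS-bla HEK293T cells in medium with 2% charcoal-stripped FBS were treated with compounds plus R5020 for 16 hr at 37C. Cell viability was then read by CellTiter-Glo luminescence after 30 min at room temperature in the same wells.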

[14] = qHTS assay to identify small molecule agonists of the progesterone receptor (PR) signaling pathway - cell viability counter screen (AID 1346799); further: nearly all actives have a fitted effect of over 45% in size
Outline: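 PR-UAS-bla HEK293T cells, 3,000 per well in medium with 2% charcoal-stripped FBS, were preincubated 6 hr at 37C, then exposed to compounds for 16 hr; viability was read as CellTiter-Glo luminescence after 30 min at room temperature.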

[15] = qHTS assay to identify small molecule antagonists of the TGF-beta/Smad signaling pathway - cell viability counter screen (AID 1346824; active means well fitted curve in the direction sought with a large enough effect in the repeat runs; an effect the other way counts as inactive or inconclusive; further: nearly all actives have a fitted effect of over 50% in size)
Outline: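 SBE-bla HEK 293T cells were plated overnight at 37 C, then given compounds in DMSO plus TGF-beta1 (added as 0.25 ng/mL solution) for 5 hr. After the bla read, CellTiter-Glo was added to the same wells and luminescence read after 30 min at room temperature.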

[16] = qHTS assay to identify small molecule agonists of the TGF-beta/Smad signaling pathway - cell viability counter screen (AID 1346829; active means well fitted curve in the direction sought with a large enough effect in the repeat runs; an effect the other way counts as inactive or inconclusive; further: top concentration of the series differs between compounds; nearly all actives have a fitted effect of over 45% in size)
Outline: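 Compound-treated SBE-bla HEK 293T cells (5 hr, 37 C) were assessed for viability with CellTiter-Glo in parallel with the reporter read.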

[17] = qHTS assay to identify small molecule agonists of the TGF-beta/Smad signaling pathway (AID 1346859; active means well fitted activation curve with a large enough effect in the signal ratio in the repeat runs, not every such curve was filed as active; the % refers to the signal ratio; further: series mostly up to about 77 µM)
Outline: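 HEK 293T cells stably carrying a beta-lactamase reporter driven by the Smad binding element were seeded overnight, exposed to DMSO-dissolved compounds for 5 hr at 37 C, 5% CO2, then loaded with FRET substrate for 2 hr at room temperature.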

[18] = target: Thyrotropin-releasing hormone receptor (Homo sapiens) (UniProt P34981); assay: qHTS assay to identify small molecule antagonists of the thyrotropin-releasing hormone receptor (TRHR) signaling pathway (AID 1346877; active means well fitted inhibition curve with a large enough effect in the repeat runs, not every such curve was filed as active; further: series mostly up to about 51 µM)
Outline: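 Cells (TRHR-HEK293) are plated and kept 18 h at 37 °C/5% CO2. A calcium-sensitive dye is added for 2 h, compound follows for 5 min at room temperature, and TRH is then given at 1 nM final.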

[19] = target: Androgen receptor (Homo sapiens) (UniProt P10275); assay: qHTS assay to identify small molecule agonists of the androgen receptor (AR) signaling pathway in the presence of an antagonist (AID 1259381); further: nearly all actives have a fitted effect of over 15% in size
Outline: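 Cells are MDA-kb2 (human breast carcinoma, MMTV-luc, AR/GR responsive). Nilutamide is present at 3.0uM final throughout; compounds are added at 15 concentrations and incubated 16hr at 37C before ONE-Glo luminescence detection.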

[20] = target: Estrogen receptor (Homo sapiens) (UniProt P03372); assay: qHTS assay to identify small molecule agonists of the estrogen receptor alpha (ER-alpha) signaling pathway in the presence of an antagonist (AID 1259383); further: top concentration of the series differs between compounds; nearly all actives have a fitted effect of over 15% in size
Outline: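 Cells are hormone-deprived for 5 days (charcoal-stripped FBS, no phenol red), plated for 24hr, spiked with 10.0nM ICI-182,780, then dosed at 15 concentrations. After 22hr at 37C, ONE-Glo luminescence reports ERE-luciferase activity.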

Chain of Androgen receptor (Homo sapiens) (P10275 whole entry, looked up): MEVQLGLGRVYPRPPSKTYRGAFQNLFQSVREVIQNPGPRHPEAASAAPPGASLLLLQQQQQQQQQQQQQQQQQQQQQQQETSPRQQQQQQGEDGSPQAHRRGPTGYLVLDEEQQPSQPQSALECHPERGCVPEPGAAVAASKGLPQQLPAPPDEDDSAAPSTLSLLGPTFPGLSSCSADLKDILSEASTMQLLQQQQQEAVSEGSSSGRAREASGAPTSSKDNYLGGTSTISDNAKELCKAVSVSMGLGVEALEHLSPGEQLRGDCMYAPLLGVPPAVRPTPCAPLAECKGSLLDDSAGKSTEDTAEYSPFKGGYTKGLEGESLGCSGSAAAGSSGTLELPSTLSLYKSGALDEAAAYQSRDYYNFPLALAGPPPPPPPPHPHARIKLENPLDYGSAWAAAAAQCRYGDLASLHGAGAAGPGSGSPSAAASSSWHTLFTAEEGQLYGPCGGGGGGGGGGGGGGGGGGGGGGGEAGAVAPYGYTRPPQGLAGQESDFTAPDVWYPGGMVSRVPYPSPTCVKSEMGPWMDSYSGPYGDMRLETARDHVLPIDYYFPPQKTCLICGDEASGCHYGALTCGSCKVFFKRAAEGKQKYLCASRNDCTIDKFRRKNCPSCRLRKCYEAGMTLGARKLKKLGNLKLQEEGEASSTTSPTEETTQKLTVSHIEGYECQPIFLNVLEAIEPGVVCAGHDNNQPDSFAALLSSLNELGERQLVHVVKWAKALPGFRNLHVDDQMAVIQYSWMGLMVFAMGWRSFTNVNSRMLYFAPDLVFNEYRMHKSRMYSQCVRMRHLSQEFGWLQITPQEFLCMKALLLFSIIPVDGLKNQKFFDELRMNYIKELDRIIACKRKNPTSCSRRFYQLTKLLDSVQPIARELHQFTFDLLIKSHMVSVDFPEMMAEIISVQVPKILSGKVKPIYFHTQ
Chain of Estrogen receptor (Homo sapiens) (P03372 whole entry, looked up): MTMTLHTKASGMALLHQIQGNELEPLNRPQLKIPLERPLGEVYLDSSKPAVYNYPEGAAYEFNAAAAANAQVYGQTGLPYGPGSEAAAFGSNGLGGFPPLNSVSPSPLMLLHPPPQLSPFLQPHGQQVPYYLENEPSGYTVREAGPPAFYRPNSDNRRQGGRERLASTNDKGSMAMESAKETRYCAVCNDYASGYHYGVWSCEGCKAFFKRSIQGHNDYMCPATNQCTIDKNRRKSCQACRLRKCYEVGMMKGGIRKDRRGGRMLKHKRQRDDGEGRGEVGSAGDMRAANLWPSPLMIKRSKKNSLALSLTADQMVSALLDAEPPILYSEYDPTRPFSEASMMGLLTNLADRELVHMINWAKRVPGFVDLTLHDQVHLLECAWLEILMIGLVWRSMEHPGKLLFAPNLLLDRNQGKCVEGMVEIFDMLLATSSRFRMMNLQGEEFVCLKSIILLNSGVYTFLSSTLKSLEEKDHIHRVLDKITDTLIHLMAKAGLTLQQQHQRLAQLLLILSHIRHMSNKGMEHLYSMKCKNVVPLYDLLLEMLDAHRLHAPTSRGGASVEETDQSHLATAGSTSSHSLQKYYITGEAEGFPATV
Chain of Estrogen receptor beta (Homo sapiens) (Q92731 whole entry, looked up): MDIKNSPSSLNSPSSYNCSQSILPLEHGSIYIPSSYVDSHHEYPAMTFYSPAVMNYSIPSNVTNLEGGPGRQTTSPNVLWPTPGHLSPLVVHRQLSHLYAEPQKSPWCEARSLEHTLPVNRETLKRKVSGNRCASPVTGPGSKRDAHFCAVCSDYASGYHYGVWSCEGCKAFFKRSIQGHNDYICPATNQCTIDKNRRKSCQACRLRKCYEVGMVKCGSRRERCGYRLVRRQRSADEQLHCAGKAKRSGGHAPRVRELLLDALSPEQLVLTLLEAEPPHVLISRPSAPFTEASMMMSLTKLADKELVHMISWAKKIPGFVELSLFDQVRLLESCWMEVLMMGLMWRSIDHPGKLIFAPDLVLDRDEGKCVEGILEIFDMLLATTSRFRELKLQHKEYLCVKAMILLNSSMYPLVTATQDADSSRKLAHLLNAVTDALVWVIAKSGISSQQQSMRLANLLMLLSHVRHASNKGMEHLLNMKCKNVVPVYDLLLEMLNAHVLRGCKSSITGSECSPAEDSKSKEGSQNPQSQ
Chain of Progesterone receptor (Homo sapiens) (P06401 whole entry, looked up): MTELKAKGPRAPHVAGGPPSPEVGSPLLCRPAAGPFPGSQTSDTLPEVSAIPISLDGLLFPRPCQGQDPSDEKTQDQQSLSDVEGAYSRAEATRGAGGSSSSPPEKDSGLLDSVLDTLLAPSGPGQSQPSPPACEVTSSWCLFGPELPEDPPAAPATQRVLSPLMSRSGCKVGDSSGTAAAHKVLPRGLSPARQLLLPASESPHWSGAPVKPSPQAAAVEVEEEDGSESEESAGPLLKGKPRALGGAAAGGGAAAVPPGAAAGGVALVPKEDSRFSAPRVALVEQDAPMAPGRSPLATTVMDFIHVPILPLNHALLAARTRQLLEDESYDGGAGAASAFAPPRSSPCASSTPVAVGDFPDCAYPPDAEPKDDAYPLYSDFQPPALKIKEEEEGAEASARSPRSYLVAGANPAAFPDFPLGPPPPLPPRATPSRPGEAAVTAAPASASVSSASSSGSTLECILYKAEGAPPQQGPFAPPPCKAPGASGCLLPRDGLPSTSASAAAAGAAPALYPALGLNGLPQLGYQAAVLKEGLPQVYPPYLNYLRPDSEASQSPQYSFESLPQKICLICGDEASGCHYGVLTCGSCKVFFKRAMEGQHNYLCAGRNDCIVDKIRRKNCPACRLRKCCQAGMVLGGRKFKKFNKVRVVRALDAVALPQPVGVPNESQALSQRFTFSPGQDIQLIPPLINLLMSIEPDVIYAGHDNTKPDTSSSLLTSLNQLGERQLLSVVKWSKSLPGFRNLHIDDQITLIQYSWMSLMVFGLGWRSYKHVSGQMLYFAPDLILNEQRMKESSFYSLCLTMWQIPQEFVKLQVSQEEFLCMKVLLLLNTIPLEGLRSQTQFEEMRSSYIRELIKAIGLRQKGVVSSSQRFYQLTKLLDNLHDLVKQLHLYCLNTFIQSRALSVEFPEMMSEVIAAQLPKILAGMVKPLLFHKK
Chain of Thyrotropin receptor (Homo sapiens) (P16473 whole entry, looked up): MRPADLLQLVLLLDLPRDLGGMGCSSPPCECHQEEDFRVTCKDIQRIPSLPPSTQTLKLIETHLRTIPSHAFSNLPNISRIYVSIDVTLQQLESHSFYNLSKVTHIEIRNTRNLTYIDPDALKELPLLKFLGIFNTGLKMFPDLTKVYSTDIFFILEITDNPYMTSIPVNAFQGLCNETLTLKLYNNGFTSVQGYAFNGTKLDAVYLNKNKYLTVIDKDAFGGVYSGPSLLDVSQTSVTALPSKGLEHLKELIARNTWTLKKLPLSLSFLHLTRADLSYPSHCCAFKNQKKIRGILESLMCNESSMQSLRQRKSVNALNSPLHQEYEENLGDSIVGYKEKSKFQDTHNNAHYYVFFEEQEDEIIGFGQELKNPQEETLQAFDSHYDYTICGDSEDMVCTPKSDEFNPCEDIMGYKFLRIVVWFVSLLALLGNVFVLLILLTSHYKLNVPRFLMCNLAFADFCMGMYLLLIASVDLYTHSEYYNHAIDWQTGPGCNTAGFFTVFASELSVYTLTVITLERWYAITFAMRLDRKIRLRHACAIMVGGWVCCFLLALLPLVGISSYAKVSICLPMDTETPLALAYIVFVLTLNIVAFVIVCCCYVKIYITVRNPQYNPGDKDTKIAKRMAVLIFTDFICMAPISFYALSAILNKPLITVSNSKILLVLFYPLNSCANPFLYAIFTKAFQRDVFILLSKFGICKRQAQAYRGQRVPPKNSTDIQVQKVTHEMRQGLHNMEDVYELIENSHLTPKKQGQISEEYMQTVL
Chain of Thyrotropin-releasing hormone receptor (Homo sapiens) (P34981 whole entry, looked up): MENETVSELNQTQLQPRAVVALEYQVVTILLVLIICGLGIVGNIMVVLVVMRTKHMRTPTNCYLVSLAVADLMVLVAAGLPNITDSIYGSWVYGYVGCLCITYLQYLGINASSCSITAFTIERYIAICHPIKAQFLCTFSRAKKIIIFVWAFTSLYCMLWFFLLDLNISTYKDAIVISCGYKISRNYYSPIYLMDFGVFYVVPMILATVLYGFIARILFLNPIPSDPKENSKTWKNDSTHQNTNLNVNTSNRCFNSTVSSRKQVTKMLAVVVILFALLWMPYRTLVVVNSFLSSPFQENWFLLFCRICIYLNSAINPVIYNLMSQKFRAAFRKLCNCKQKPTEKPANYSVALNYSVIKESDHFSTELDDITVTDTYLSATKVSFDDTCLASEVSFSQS

Row | SMILES | Potency [1] | Potency [2] | outcome [3] | Potency [4] | Potency [5] | Potency [6] | Potency [7] | outcome [8] | Potency [9] | outcome [10] | Potency [11] | Potency [12] | Potency [13] | Potency [14] | outcome [15] | outcome [16] | outcome [17] | outcome [18] | Potency [19] | Potency [20]
1 | CCc1cc(S(=O)(=O)O)c2cc(C(C)C)cccc1-2 | inactive | inactive | inactive | inactive | inactive | inactive | inactive | inactive | inactive | inactive | inactive | inactive | inactive | inactive | inactive | inactive | inactive | inactive |  | 
2 | CCCCc1ccc2cccc(S(=O)(=O)O)c2c1 | inactive | inactive | inactive | inactive | inactive | inactive | inactive | inactive | inactive | inactive | inactive | inactive | inactive | inactive | inactive | inactive | inactive |  | inactive | inactive
3 | CC1CCN(CCCC(=O)c2ccc(F)cc2)CC1 | inactive | inactive | inactive | inactive | inactive | inactive | inactive | inactive | inactive | inactive | inactive | inactive |  | inactive | inactive | inactive | inactive | inactive |  | inactive
4 | CC(C)CCCCCCN | inactive | inactive | inactive | inactive | inactive | inactive | inactive | inactive | inactive | inactive | inactive | inactive |  | inactive | inactive | inactive | inactive | inactive | inactive | inactive
5 | CCC(=O)Nc1cccc(N)c1 | inactive | inactive | inactive | inactive | inactive | inactive | inactive | inactive | inactive | inactive | inactive | inactive | inactive | inactive | inactive | inactive | inactive | inactive |  | inactive
6 | CCN1CCN(c2cc3c(cc2F)c(=O)c(C(=O)O)cn3C2CC2)CC1 | inactive | inactive | inactive | inactive | inactive | inactive | inactive | inactive | inactive | inactive | inactive | inactive | inactive | inactive | inactive | inactive |  | inactive | inactive | 
7 | COC[C@H](c1ccc(C(F)(F)F)cc1)N1CCN(C2(C)CCN(C(=O)c3c(C)ncnc3C)CC2)C[C@H]1C | inactive | inactive | inactive | inactive | inactive | 2.66 µM (active) | inactive | inactive | inactive | inactive | inactive | inactive | inactive |  |  | inactive | inactive | inactive |  | inactive
